Only some compounds are listed: those with a hit (about 2.7% of all), similar ones and a draw of the others.
Nrf2 ARE act – activates Nrf2 signaling; Potency, µM (titrated, usually from 46.1 µM), actives largely listed as activators; AREc32 ARE-luciferase reporter (MCF7-derived line), luminescence, 24 h; AID 624171; hit rate 0.31% among 410,000; also: nearly all actives have a fitted effect of over 65% in size
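AREc32 cells carrying an ARE-driven firefly luciferase, 1000 cells/well in OPTI-MEM with 5% FBS, dosed after overnight attachment and incubated 24 hr at 37 deg C. Steady-Glo luminescence read after 30 min at RT.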
ERG-DNA inh – inhibitors of human ERG Ets domain-DNA interaction. Potency, µM (series often up to 76.9 µM), usual class: inhibitors. hit rate 0.028% among 370,000. AID 624246. fluorescence polarization, His-ERG Ets domain / labelled DNA; active = well fitted inhibition curve with a large enough effect in the polarisation, with a control signal flat; inconclusive = small, poorly fitted or top-dose-only effect, or effect the other way, or a change in a side signal; inactive = no such curve, though single readings can be large or run the other way; the % refers to the polarisation;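 also: polarization taken with two DNA probes labelled with fluorescein and Texas red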
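His-tagged ERG Ets domain (1 uM in the protein solution; 300mM KCl, 50mM Tris-HCl, 1mM EDTA, 1mM DTT, pH 7.5) received compound, then a probe mix of 5 nM fluorescein-DNA and 100nM Texas-615-DNA. Fluorescence polarization was read for both dyes.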
Nrf2 block – inhibitors of Nrf2 signaling; A549 ARE-Fluc reporter, luciferase luminescence, 18-24 h; AID 504444; hit rate 2.1% among 360,000; Potency, µM (top dose mostly 46 µM), usual class: inhibitors; also: nearly all actives have a fitted effect of over 60% in size
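Quantitative HTS in A549 cells stably bearing an antioxidant response element-firefly luciferase construct. Inhibition of Nrf2-driven transcription was scored by luminescence after 18-24 h of compound exposure at 37 °C.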
12-LOX inh – inhibitors of human 12S-lipoxygenase ALOX12. AID 1671190. P18054. Potency, µM (series often up to 108 µM), actives largely listed as inhibitors. purified 12hLO, xylenol orange hydroperoxide absorbance. hit rate 1.1% among 580,000
Target sequence (P18054 whole entry, looked up): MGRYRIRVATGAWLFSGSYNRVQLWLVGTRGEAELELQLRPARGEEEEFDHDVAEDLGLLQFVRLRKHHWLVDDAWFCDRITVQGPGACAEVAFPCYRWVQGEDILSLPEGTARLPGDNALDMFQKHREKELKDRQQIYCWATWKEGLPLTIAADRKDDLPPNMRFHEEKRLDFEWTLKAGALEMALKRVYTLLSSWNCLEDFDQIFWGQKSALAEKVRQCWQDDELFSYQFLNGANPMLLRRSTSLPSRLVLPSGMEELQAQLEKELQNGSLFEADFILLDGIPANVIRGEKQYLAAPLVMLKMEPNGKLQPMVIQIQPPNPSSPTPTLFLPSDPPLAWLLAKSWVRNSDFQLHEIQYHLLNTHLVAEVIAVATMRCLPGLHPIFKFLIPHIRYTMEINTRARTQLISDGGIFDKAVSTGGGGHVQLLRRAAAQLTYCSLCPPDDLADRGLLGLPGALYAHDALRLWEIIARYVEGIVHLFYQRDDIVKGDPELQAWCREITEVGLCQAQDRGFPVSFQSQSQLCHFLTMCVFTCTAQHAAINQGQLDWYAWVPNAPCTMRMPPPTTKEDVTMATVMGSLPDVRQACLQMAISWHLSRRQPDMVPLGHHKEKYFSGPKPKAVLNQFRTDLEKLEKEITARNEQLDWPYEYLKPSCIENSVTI
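Purified human 12hLO at 150 nM in 25 mM Hepes, 0.01% Triton X-100, pH 7.0, preincubated 15 min at room temperature with compound. Reaction started with 40 uM arachidonic acid, 30 min at room temperature. Hydroperoxide measured by Fe-xylenol orange, 573/405 nm absorbance ratio.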
A549 tox – kills or reduces viability of A549 cells in Nrf2 counter-screen; hit rate 0.16% among 390,000; AID 504648; Potency, µM (top dose mostly 46 µM), usual class: inhibitors; A549 ARE-Fluc cells, CellTiter-Fluor viability, 18-24 h
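A549 ARE-Fluc cells in 5% FBS OPTI-MEM, 5000 cells/well, rested 2 h then exposed to compounds in concentration-response for 18-24 h at 37 °C. Viability by CellTiter-Fluor fluorescence (Ex 405/Em 525) after 30 min; luciferase luminescence (BugLite, 15 min, RT) read afterwards.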
LDHA inh – blocks human lactate dehydrogenase A | purified LDHA, NADH/diaphorase-resazurin fluorescence; stronger effect = lower value | activity change, % (values are at about 110 or 230 µM) | P00338 | hit rate 0.15% among 480,000; in the data active = activity change below about -30%; inconclusive = mostly about -25% to -30%
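Human LDH5 (2 nM) was incubated with 0.06 mM NADH and 0.2 mM pyruvate for 5 min at room temperature in Tris pH 7.4. Remaining NADH was coupled through diaphorase/resazurin, and resorufin fluorescence was read at 0 and 20 min.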
A number is an active result; [ ] = another dose, or the depositor's remark. Unless noted, calls follow the shape of the dose curve; as a rule, active = well fitted curve in the direction sought with a large enough effect; inconclusive = small, poorly fitted or top-dose-only effect, or another doubt; inactive = no such curve, though single readings can be large; an effect the other way counts as inactive or inconclusive.

How did Cn1cnc2c1c(=O)n(CC(=O)NC1CC1)c(=O)n2C do in these assays?
12-LOX inh: inactive; LDHA inh: inactive

Results for COc1ccc(C(=O)NC2CCCc3c2cnn3-c2ccc(C)c(C)c2)c(OC)c1OC (configuration not stated) ?
Nrf2 ARE act: inactive; ERG-DNA inh: inactive; Nrf2 block: 13µM; 12-LOX inh: inactive; A549 tox: inactive; LDHA inh: inactive

Results for O=C1Nc2cc(C(=O)N3CCOCC3)ccc2S/C1=C\c1ccccc1 ?
Nrf2 ARE act: inactive; ERG-DNA inh: inactive; Nrf2 block: inactive; 12-LOX inh: inactive; A549 tox: inactive; LDHA inh: inactive

Results for O=C(CN1CCOCC1)Nc1nc(-c2ccc3c(c2)CCN3S(=O)(=O)c2ccccc2)cs1 ?
Nrf2 ARE act: inactive; ERG-DNA inh: inactive; Nrf2 block: inconclusive; 12-LOX inh: inactive; A549 tox: inactive; LDHA inh: inactive

What do the screens show for `COc1cccc(CN2CCC3(Cc4ccccc4NC3=O)C2)c1` (configuration not stated)?
12-LOX inh: 39.8µM

How did CCc1ccc(C(=O)COC(=O)C(Cc2ccccc2)NC(=O)C2CCC(C)CC2)cc1 (configuration not stated) do in these assays?
Nrf2 ARE act: inactive; ERG-DNA inh: inactive; Nrf2 block: inconclusive; 12-LOX inh: inactive; A549 tox: inactive; LDHA inh: inactive

Results for O=C(NCCn1cc(SCc2cccc(F)c2)c2ccccc21)c1cccc(C(F)(F)F)c1 ?
Nrf2 ARE act: inactive; ERG-DNA inh: inactive; Nrf2 block: inconclusive; 12-LOX inh: inconclusive; A549 tox: inactive; LDHA inh: inactive

Results for Cc1[nH]c(=O)[nH]c(=O)c1Sc1ccccc1[N+](=O)[O-] ?
Nrf2 ARE act: inactive; ERG-DNA inh: inactive; Nrf2 block: inactive; 12-LOX inh: inactive; A549 tox: inactive; LDHA inh: inactive

How did CCCCc1c(C)c(C#N)c2[nH]c3ccccc3n2c1=O do in these assays?
Nrf2 ARE act: inactive; ERG-DNA inh: inactive; Nrf2 block: 18µM; 12-LOX inh: inactive; A549 tox: inconclusive; LDHA inh: inactive

Results for COC(=O)c1c(NC(=O)CN2CCC3(O)CCCCC3C2c2cc(OC)ccc2OC)sc(C)c1C (configuration not stated) ?
Nrf2 ARE act: inactive; ERG-DNA inh: inactive; Nrf2 block: 18.4µM; 12-LOX inh: inactive; A549 tox: inactive; LDHA inh: inactive

Results for CCCc1noc(-c2ccn3c(CNC(=O)Cc4ccccc4Cl)nnc3c2)n1 ?
12-LOX inh: 44.7µM

What do the screens show for `CN1CCc2nc3sc(C(=O)c4ccc(Cl)cc4)c(N)c3cc2C1`?
12-LOX inh: 35.5µM; LDHA inh: inactive

What do the screens show for `CCOCCCNC(=O)c1ccc(-n2c(-c3ccccc3)cc3c2CCCCC3)cc1`?
Nrf2 ARE act: inconclusive; ERG-DNA inh: inactive; Nrf2 block: 18.4µM; 12-LOX inh: inactive; A549 tox: inactive; LDHA inh: inactive

What do the screens show for `O=C(Nc1cccc2nsnc12)c1ccc(-c2ccc(Br)cc2)o1`?
Nrf2 ARE act: inactive; ERG-DNA inh: inactive; Nrf2 block: inactive; 12-LOX inh: 35µM; A549 tox: inactive; LDHA inh: inactive

How did Cc1ccc(-c2noc(-c3ccccc3OCC(=O)Nc3ccccc3[N+](=O)[O-])n2)cc1 do in these assays?
Nrf2 ARE act: inactive; ERG-DNA inh: inactive; Nrf2 block: inconclusive; 12-LOX inh: inactive; A549 tox: inactive; LDHA inh: inactive

Results for Cc1ccc(NCc2ccc(O)c3ncccc23)c(F)c1 ?
Nrf2 block: 21µM; A549 tox: inactive; LDHA inh: inactive

What do the screens show for `CC(=O)c1cn(CC(=O)Nc2ccc(C)cc2)c2ccccc12`?
Nrf2 ARE act: inactive; ERG-DNA inh: inactive; Nrf2 block: inconclusive; 12-LOX inh: inactive; A549 tox: inactive; LDHA inh: inactive

How did C/C(=N\NC(=O)C1CCCCC1)c1ccc(NC(=O)c2ccc(Cl)s2)cc1 do in these assays?
12-LOX inh: inactive; LDHA inh: inactive

Compound activity from PubChem.
